About 21,000 targets were measured; listed, in parts, are those with the largest changes and a random draw of the rest.
Tests used:
[1] = biological target: SARS_P49591_431_VEFVHMLNATMCATTR (UniProt P49591); test: probe-labelled cysteine peptide fold change vs DMSO (competition) (log2 fold change); higher = less target engagement (more negative = stronger competition); settings: THP-1, incubation time: 4 h
[2] = biological target: SLFN11_Q7Z7L1_842_VVQLSDACDMLGDHIVLDSVRR (UniProt Q7Z7L1); test: as above; settings: THP-1, incubation time: 4 h
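Note: competitive chemoproteomic profiling in live THP-1 cells with an iodoacetamide desthiobiotin (IA-DTB) probe, comparing probe-labelled peptide intensities in compound-treated cells against DMSO-treated controls.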

Sequence of UniProt P49591 (P49591 whole entry, looked up): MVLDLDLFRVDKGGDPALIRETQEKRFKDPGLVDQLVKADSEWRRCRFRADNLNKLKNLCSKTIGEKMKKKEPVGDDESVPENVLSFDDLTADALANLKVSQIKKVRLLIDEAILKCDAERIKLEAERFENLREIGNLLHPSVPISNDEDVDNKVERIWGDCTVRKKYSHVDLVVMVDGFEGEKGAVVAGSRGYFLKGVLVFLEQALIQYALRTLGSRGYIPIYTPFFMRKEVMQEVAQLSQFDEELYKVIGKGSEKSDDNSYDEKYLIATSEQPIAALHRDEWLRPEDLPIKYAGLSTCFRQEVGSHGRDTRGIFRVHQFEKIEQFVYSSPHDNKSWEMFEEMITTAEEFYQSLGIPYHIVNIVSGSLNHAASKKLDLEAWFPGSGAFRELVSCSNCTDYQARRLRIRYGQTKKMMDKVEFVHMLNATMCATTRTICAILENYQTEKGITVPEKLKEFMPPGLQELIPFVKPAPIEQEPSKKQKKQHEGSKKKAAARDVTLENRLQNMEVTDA
Sequence of UniProt Q7Z7L1 (Q7Z7L1 whole entry, looked up): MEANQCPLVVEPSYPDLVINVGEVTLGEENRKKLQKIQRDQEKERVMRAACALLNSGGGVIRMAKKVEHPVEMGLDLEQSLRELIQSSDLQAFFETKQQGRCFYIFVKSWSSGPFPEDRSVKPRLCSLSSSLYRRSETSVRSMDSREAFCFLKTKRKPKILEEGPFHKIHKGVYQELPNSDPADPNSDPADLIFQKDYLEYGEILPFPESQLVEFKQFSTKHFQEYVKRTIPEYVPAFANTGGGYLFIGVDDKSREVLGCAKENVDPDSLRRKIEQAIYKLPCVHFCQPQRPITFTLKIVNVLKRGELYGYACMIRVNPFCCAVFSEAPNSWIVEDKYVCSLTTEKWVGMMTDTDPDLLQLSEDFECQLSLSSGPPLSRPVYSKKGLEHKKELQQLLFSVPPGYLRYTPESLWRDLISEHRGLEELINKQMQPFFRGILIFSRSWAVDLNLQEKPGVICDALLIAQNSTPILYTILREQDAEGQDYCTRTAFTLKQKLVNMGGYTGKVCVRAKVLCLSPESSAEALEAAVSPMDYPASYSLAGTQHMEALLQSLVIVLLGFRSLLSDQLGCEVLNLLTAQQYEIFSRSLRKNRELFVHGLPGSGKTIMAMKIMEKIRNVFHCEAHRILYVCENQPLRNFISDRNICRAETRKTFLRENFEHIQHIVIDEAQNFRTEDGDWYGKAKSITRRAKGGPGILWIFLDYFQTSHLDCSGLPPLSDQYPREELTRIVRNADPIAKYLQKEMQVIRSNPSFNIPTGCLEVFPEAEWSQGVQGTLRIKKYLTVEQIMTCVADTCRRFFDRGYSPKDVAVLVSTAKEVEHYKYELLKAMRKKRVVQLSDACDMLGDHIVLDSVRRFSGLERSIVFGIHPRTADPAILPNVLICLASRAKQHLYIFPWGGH

With CC1Cc2ccccc2N1C(=O)C1CCCN(C(=O)CCl)C1 (mixture of isomers) [TRIM25 ligand 11 (diastereomer mixture)] the “probe-labelled cysteine peptide fold change” value ([1]; 10 µM) was 0.102, the “probe-labelled cysteine peptide fold change” value ([1]; 50 µM) was 0.113 and the “probe-labelled cysteine peptide fold change” value ([2]; 10 µM) was 0.174. The “probe-labelled cysteine peptide fold change” value ([2]; 50 µM) was 0.0323.
